According to PubChem BioAssay (NCI):
This is part of a sample that, as a whole, favours compounds with a hit. Of some 83,000 tested, about 20% had one in any assay.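 96-well plates, one dose, 48 hours. Percent growth reported; active if below 10.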 The source made the active and inactive calls.

Assays:
Assay in all cases: NCI-60 one-dose screen, 48 h (100 = growth as untreated, 0 = no growth, -100 = all killed)
Conditions in all cases: 10 µM unless noted
HCT-15 colon = tested on: HCT-15 colon
HT29 colon = tested on: HT29 colon
SNB-75 CNS = tested on: SNB-75 CNS
SNB-19 CNS = tested on: SNB-19 CNS
U251 CNS = tested on: U251 CNS
PC-3 prostate = tested on: PC-3 prostate
SK-MEL-5 melanoma = tested on: SK-MEL-5 melanoma
UACC-62 melanoma = tested on: UACC-62 melanoma
LOX IMVI melanoma = tested on: LOX IMVI melanoma
SK-MEL-28 melanoma = tested on: SK-MEL-28 melanoma
SK-MEL-2 melanoma = tested on: SK-MEL-2 melanoma
EKVX NSCLC = tested on: EKVX NSCLC
SN12C renal = tested on: SN12C renal
UO-31 renal = tested on: UO-31 renal
TK-10 renal = tested on: TK-10 renal
ACHN renal = tested on: ACHN renal
CAKI-1 renal = tested on: CAKI-1 renal
A498 renal = tested on: A498 renal
CCRF-CEM leukemia = tested on: CCRF-CEM leukemia
MOLT-4 leukemia = tested on: MOLT-4 leukemia

Measured: growth

COc1c(N2CC3CCCNC3C2)c(F)cc2c(=O)c(C(=O)N/N=C/c3c[nH]c4ccccc34)cn(C3CC3)c12 (stereo not given)
inactive: HCT-15 colon 57.4% | HT29 colon 50.5% | SNB-75 CNS 99.5% | SNB-19 CNS 103% | U251 CNS 99.2% | PC-3 prostate 76.9% | SK-MEL-5 melanoma 95.3% | UACC-62 melanoma 103% | LOX IMVI melanoma 90.2% | SK-MEL-28 melanoma 104% | SK-MEL-2 melanoma 110% | EKVX NSCLC 105% | SN12C renal 95.7% | UO-31 renal 77.2% | TK-10 renal 137% | ACHN renal 99.8% | CAKI-1 renal 98.7% | A498 renal 118% | CCRF-CEM leukemia 71.2% | MOLT-4 leukemia 74.1%

CC1(C)CC[C@]23CC[C@]4(C)[C@H](CC[C@@H]5[C@@]6(C)CCCN(CO)C(C)(C)[C@@H]6CC[C@]54C)[C@H]2[C@H]1OC3
active: HCT-15 colon 7.34% | LOX IMVI melanoma -80.9%
inactive: HT29 colon 21% | SNB-75 CNS 112% | SNB-19 CNS 56.6% | U251 CNS 32.5% | PC-3 prostate 73.6% | SK-MEL-5 melanoma 100% | UACC-62 melanoma 101% | SK-MEL-28 melanoma 103% | SK-MEL-2 melanoma 98.4% | EKVX NSCLC 90.9% | SN12C renal 89.6% | UO-31 renal 76.7% | TK-10 renal 129% | ACHN renal 96.7% | CAKI-1 renal 62.1% | A498 renal 107% | CCRF-CEM leukemia 58.5% | MOLT-4 leukemia 35.4%

CC1=N[C@@H]2CN(C(=O)OC(C)(C)C)C[C@@H]2n2c1cc1ccccc1c2=O
inactive: HCT-15 colon 104% | HT29 colon 106% | SNB-75 CNS 91.7% | SNB-19 CNS 105% | U251 CNS 106% | PC-3 prostate 92% | SK-MEL-5 melanoma 99.1% | UACC-62 melanoma 97.9% | LOX IMVI melanoma 98.2% | SK-MEL-28 melanoma 115% | SK-MEL-2 melanoma 102% | EKVX NSCLC 103% | SN12C renal 97.1% | UO-31 renal 74.9% | TK-10 renal 123% | ACHN renal 92.6% | CAKI-1 renal 80.2% | A498 renal 114% | CCRF-CEM leukemia 105% | MOLT-4 leukemia 106%

C=CCN(C)S(=O)(=O)/N=C1\NC(=O)NC1=C(Cl)Cl
active: HCT-15 colon -77.2% | HT29 colon 5.89% | U251 CNS -10.2% | LOX IMVI melanoma -88.3% | SK-MEL-28 melanoma -83.6% | SN12C renal -22.5% | ACHN renal -96.7% | CAKI-1 renal 2.82% | CCRF-CEM leukemia -27.1% | MOLT-4 leukemia -19.7%
inactive: SNB-75 CNS 100% | SNB-19 CNS 58.4% | PC-3 prostate 47% | SK-MEL-5 melanoma 91.6% | UACC-62 melanoma 32.9% | SK-MEL-2 melanoma 90% | EKVX NSCLC 62.8% | UO-31 renal 92.5% | TK-10 renal 65.7% | A498 renal 97.6%

COc1ccc(NCc2cn(-c3ccc(C(=O)O)cc3)nc2-c2cc(C(F)(F)F)cc(C(F)(F)F)c2)cc1
inactive: HCT-15 colon 88.8% | HT29 colon 99.1% | SNB-75 CNS 91.9% | SNB-19 CNS 94.9% | U251 CNS 102% | PC-3 prostate 93% | SK-MEL-5 melanoma 98.8% | UACC-62 melanoma 97.3% | LOX IMVI melanoma 99.5% | SK-MEL-28 melanoma 107% | SK-MEL-2 melanoma 101% | EKVX NSCLC 90.3% | SN12C renal 95.4% | UO-31 renal 93.1% | TK-10 renal 110% | ACHN renal 102% | CAKI-1 renal 81.5% | A498 renal 72.1% | CCRF-CEM leukemia 95.9% | MOLT-4 leukemia 86.4%

CCCCCCCn1cc2c(NCCc3ccccc3)ncnc2n1
inactive: HCT-15 colon 95.6% | HT29 colon 118% | SNB-75 CNS 90.6% | SNB-19 CNS 90.4% | U251 CNS 96.1% | PC-3 prostate 92.8% | SK-MEL-5 melanoma 99.6% | UACC-62 melanoma 74.2% | LOX IMVI melanoma 117% | SK-MEL-28 melanoma 101% | SK-MEL-2 melanoma 127% | EKVX NSCLC 84.8% | SN12C renal 93.4% | UO-31 renal 71.2% | TK-10 renal 119% | ACHN renal 95.1% | CAKI-1 renal 78.7% | A498 renal 95.3% | CCRF-CEM leukemia 96.2% | MOLT-4 leukemia 95.4%

CCO/C=N/C1=C(C#N)C(c2ccc(Cl)cc2)c2sc3c(CC)cccc3c2O1 (stereo not given)
active: SNB-75 CNS -5.34% | A498 renal 2.43%
inactive: HCT-15 colon 23.3% | HT29 colon 10.7% | SNB-19 CNS 24.1% | U251 CNS 20% | PC-3 prostate 16.5% | SK-MEL-5 melanoma 20.5% | UACC-62 melanoma 15.8% | LOX IMVI melanoma 29.9% | SK-MEL-28 melanoma 61.2% | SK-MEL-2 melanoma 38.8% | EKVX NSCLC 47.8% | SN12C renal 36.3% | UO-31 renal 39.5% | TK-10 renal 60.6% | ACHN renal 40.9% | CAKI-1 renal 40.6% | CCRF-CEM leukemia 16.1% | MOLT-4 leukemia 23.6%

FC(F)(F)c1cc(Nc2cccc(Oc3ccc(NC4=NCCN4)nc3)c2)ccc1Cl
active: HCT-15 colon -71.4% | HT29 colon 4.39% | SNB-19 CNS 9.09% | U251 CNS -7.18% | PC-3 prostate -36.5% | SK-MEL-5 melanoma 4.94% | UACC-62 melanoma -45.5% | LOX IMVI melanoma -94.8% | SK-MEL-2 melanoma 5.11% | SN12C renal -24.8% | ACHN renal 1.37% | MOLT-4 leukemia 9.2%
inactive: SNB-75 CNS 10.7% | SK-MEL-28 melanoma 29.4% | EKVX NSCLC 12.6% | UO-31 renal 21.9% | TK-10 renal 27.5% | CAKI-1 renal 16.2% | A498 renal 37.9% | CCRF-CEM leukemia 14.6%
